Assay results: the supplement of paper PMC6522484
± gives the standard deviation of the averaged measurements.

Columns and labels:
[1] = tested on: DLD1; test: cell viability (CellTiter-Glo) relative to plate median (fraction of plate median); higher = more viable cells; details: 10 µM, treatment time 24 h
In short: (§1)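 Kinase inhibitor library compounds were added at a final 10 µM for 24 h to colorectal cancer cells in 384-well plates, 24 h after seeding. The cells stably expressed lentiviral TCF/Wnt firefly luciferase reporters. Firefly luciferase and CellTiterGlo luminescence came from parallel plates, and each well was normalised to its plate median (webcellHTS2, additive, untransformed), averaged over two independent replicates.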

[2] = tested on: HCT116; test: as above; details: 10 µM; treatment time 24 h; reporter: TCF4/Wnt
In short: as §1

[3] = tested on: SW480; test: as above; details: 10 µM; treatment time 24 h; reporter: 7TFP
In short: as §1

[4] = tested on: DLD1; test: TCF/Wnt firefly luciferase reporter signal relative to plate median (fraction of plate median); higher = higher Wnt reporter signal; details: 10 µM, treatment time 24 h
In short: as §1

[5] = tested on: HCT116; test: as above; details: 10 µM; treatment time 24 h; reporter: TCF4/Wnt
In short: as §1

[6] = tested on: SW480; test: as above; details: 10 µM; treatment time 24 h; reporter: 7TFP
In short: as §1

SMILES | cell viability ([1]; reporter: 7TFP) | cell viability ([1]; reporter: TCF4/Wnt) | cell viability [2] | cell viability [3] | TCF/Wnt firefly luciferase reporter signal ([4]; reporter: 7TFP) | TCF/Wnt firefly luciferase reporter signal ([4]; reporter: TCF4/Wnt) | TCF/Wnt firefly luciferase reporter signal [5] | TCF/Wnt firefly luciferase reporter signal [6]
O=C1NCCc2[nH]c(-c3ccncc3)cc21 | 1.03 ± 0.14 | 1.03 ± 0.054 | 0.665 ± 0.14 | 1.24 ± 0.11 | 0.612 ± 0.054 | 0.44 ± 0.11 | 0.222 ± 0.0085 | 0.829 ± 0.023
Cc1[nH]nc2ccc(-c3cncc(OC[C@@H](N)Cc4ccccc4)c3)cc12 | 1.02 ± 0.18 | 1.17 ± 0.05 | 0.755 ± 0.036 | 1.19 ± 0.099 | 0.51 ± 0.029 | 0.189 ± 0.021 | 0.196 ± 0.047 | 0.822 ± 0.042
C[S+]([O-])c1ccc(-c2nc(-c3ccc(F)cc3)c(-c3ccncc3)[nH]2)cc1 (stereo not given) | 0.99 ± 0.099 | 1.02 ± 0.028 | 1.11 ± 0.035 | 0.913 ± 0.0099 | 0.82 ± 0.16 | 0.884 ± 0.22 | 1.26 ± 0.38 | 0.935 ± 0.064
C[C@@H](Oc1cc(-n2cnc3ccc(CN4CCN(C)CC4)cc32)sc1C(N)=O)c1ccccc1C(F)(F)F | 0.905 ± 0.036 | 0.934 ± 0.033 | 0.782 ± 0.0057 | 1.05 ± 0.057 | 0.726 ± 0.15 | 0.565 ± 0.17 | 0.335 ± 0.045 | 0.941 ± 0.11
Clc1ccc(C2(c3ccc(-c4cn[nH]c4)cc3)CCNCC2)cc1 | 1.01 ± 0.025 | 1.08 ± 0.028 | 1.03 ± 0.13 | 1.15 ± 0.057 | 1.13 ± 0.13 | 0.883 ± 0.11 | 0.871 ± 0.024 | 1.33 ± 0.021
CCn1cc(-c2ccnc3[nH]c(-c4cccc(CN(C)C)c4)cc23)c(-c2ccc(NC(=O)N(C)C)cc2)n1 | 0.994 ± 0.11 | 0.9965 ± 0.0021 | 0.913 ± 0.05 | 1.07 ± 0.099 | 1.01 ± 0.11 | 1.05 ± 0.081 | 1.71 ± 0.028 | 1.02 ± 0.16
Cc1cnc(Nc2ccc(N3CCN(C)CC3)cc2)nc1Nc1cccc(S(=O)(=O)NC(C)(C)C)c1 | 0.833 ± 0.04 | 0.912 ± 0.18 | 0.514 ± 0.17 | 0.702 ± 0.18 | 1.37 ± 0.2 | 2.17 ± 0.035 | 2.98 ± 0.97 | 0.613 ± 0.3
CC(=O)NCC(=O)N1[C@@H]2CC[C@H]1c1ccc(Nc3ncc(C(F)(F)F)c(NC4CCC4)n3)cc12 | 0.907 ± 0.028 | 1.04 ± 0.08 | 0.256 ± 0.13 | 0.877 ± 0.071 | 0.742 ± 0.09 | 1.24 ± 0.092 | 0.149 ± 0.0021 | 1.21 ± 0.11
CCOc1cc2ncc(C#N)c(Nc3ccc(F)c(Cl)c3)c2cc1NC(=O)/C=C/CN(C)C [Pelitinib (EKB-569)] | 1.02 | 0.875 ± 0.081 | 0.878 ± 0.021 | 1.28 ± 0.14 | 0.837 ± 0.16 | 1.01 ± 0.17 | 0.668 ± 0.071 | 1.08 ± 0.021
CNC(=O)c1cc(Oc2ccc(NC(=O)Nc3ccc(Cl)c(C(F)(F)F)c3)cc2)ccn1 [Sorafenib (Nexavar)] | 1.11 ± 0.028 | 1.04 ± 0.098 | 1.135 ± 0.0071 | 1.04 ± 0.021 | 0.959 ± 0.2 | 0.883 ± 0.081 | 1.06 ± 0.078 | 1.19 ± 0.057
